Screens deposited in PubChem BioAssay by National Center for Advancing Translational Sciences (NCATS).
HP1b binding inh – HP1-beta chromodomain-methylated histone interaction inhibition; Potency, µM (highest dose often 114 µM), without a hit: at the top dose activity change, negative = inhibition, actives largely listed as inhibitors; AlphaScreen HP1-beta / biotin-H3K9me3 peptide binding; 0.56% of 390,000 active; AID 540317; P83916; further: potency means the concentration at half of the fitted maximal effect; nearly all actives have a fitted effect of over 70% in size
Target sequence (P83916 whole entry, looked up): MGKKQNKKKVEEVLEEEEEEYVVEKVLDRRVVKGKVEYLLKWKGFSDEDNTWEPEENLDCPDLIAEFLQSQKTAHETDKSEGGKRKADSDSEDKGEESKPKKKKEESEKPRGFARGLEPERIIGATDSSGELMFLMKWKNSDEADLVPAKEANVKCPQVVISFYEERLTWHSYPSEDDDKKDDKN
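AlphaScreen: HP1-beta (50 nM) preformed 30 min with biotin-H3(1-18)K9me3 peptide (50 nM) in PBS pH 7.4, 0.01% Tween-20. Compound added for 30 min at RT, then streptavidin donor/nickel chelate acceptor beads (10 ug/mL) for 30 min.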
Six1-Eya2 blk – inhibitors of human Six1/Eya2 interaction; 0.56% of 360,000 active; activity change, % (no concentration beside the values); AID 651725; Q15475+O00167; AlphaScreen GST-Six1/His-Eya2 binding, biochemical; active compounds read low; in the data active means activity change below about -65%; inconclusive means mostly about -30% to -63%; further: on the % scale 0 is the no-effect control and ±100 the full control effect
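Six1/Eya2 binding was read as AlphaScreen signal after compounds were pinned into GST-Six1 plus His-tagged Eya2 (5X stock 250/500 nM) in pH 8.0 Tris/NaCl/TCEP buffer, beads added, then incubated 1 h, 37 C, dark.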
BAZ2B inh – inhibitors of human BAZ2B bromodomain | AID 504333 | Q9UIF8 | AlphaScreen BAZ2B-H3K14Ac peptide displacement | Potency, µM (titrated, usually from 114 µM), for the others: at the top dose activity change, negative = inhibition, actives largely listed as inhibitors | 4.4% of 360,000 active; further: potency means the concentration at half of the fitted maximal effect; on the % scale 0 is the no-effect control and ±100 the full control effect; nearly all actives have a fitted effect of over 60% in size
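AlphaScreen displacement of biotin-H3(5-23)K14Ac peptide (50 nM final) from BAZ2B (50 nM final) in PBS pH 7.4, 0.01% Tween-20; complex preformed 30 min RT, then compounds (top 110 uM) 30 min RT, beads 20 min dark.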
G9a inh – G9a (human) methyltransferase inhibition | Q96KQ7 | G9a H3K9 monomethylation, AlphaScreen, 2 h | Potency, µM (titrated, usually from 102 µM), without a hit: top-dose activity, negative = inhibition, actives largely listed as inhibitors | 8.8% of 350,000 active; further: potency means the concentration at half of the fitted maximal effect; on the % scale 0 is the no-effect control and ±100 the full control effect; nearly all actives have a fitted effect of over 75% in size
Target sequence (Q96KQ7 913-1193 limits assumed): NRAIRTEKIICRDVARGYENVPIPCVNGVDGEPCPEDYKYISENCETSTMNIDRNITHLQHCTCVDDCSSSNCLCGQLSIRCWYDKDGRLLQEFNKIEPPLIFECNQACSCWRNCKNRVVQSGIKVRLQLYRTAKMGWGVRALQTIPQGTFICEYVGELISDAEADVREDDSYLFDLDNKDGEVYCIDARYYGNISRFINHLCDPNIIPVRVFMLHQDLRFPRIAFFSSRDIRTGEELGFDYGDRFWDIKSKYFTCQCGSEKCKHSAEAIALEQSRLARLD
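Compounds were preincubated with 20 nM G9a for 15 min, after which biotinylated H3K9 peptide (500 nM) and SAM (20 uM) started a 2 h room-temperature reaction. Monomethylated product was quantified by antibody-based AlphaScreen chemiluminescence.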
CtBP-E1A blk – CtBP/E1A binding inhibition | AlphaScreen GST-E1A/His-CtBP binding, 1536-well; active compounds read low | activity change, % (concentration not given with the values) | 0.49% of 340,000 active; in the data active means activity change below about -65%; inconclusive means mostly about -30% to -63%; further: on the % scale 0 is the no-effect control and ±100 the full control effect
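GST-E1A and His-tagged CtBP (125 nM each as 5X stock) were preincubated with pin-transferred compound for 2 h at 37 °C in the dark, then glutathione donor and nickel acceptor beads were added for 1 h before AlphaScreen reading.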
JMJD2A Tudor inh – JMJD2A Tudor domain (human) inhibition. O75164. Potency, µM (titrated, usually from 114 µM), for the others: at the highest dose activity change, negative = inhibition, hits mostly inhibitors. 4.4% of 390,000 active. AID 504339. AlphaScreen JMJD2A-Tudor / H3K4me3 peptide binding; further: potency means the concentration at half of the fitted maximal effect; on the % scale 0 is the no-effect control and ±100 the full control effect; nearly all actives have a fitted effect of over 50% in size
* = called active by the depositor; ? = inconclusive; nt = no result shown; ! = not confirmed by another sample; [ ] = remark or other dose. A selection: hits, their analogues and other compounds. The true share with any hit is near 10%. Unless noted, the call rests on the fitted dose curve; in most records, active means well fitted inhibition curve with a large enough effect; inconclusive means small, poorly fitted or top-dose-only effect; inactive means no such curve, though single readings can be large or run the other way.

SMILES	HP1b binding inh	Six1-Eya2 blk	BAZ2B inh	G9a inh	CtBP-E1A blk	JMJD2A Tudor inh
OCCCCNCc1ccc(OCc2ccc(Cl)cc2)cc1	12%	-10	-1%	18%[59 µM]	-15	-3%
O=C(Nc1nc(-c2ccccn2)cs1)Nc1ccc(F)cc1F	?	?	-28%	2.8µM*	?	40µM*
Cc1ccc(-n2ncc(C(=O)N3CCCCC3)c2C2CCN(C(=O)OC(C)(C)C)CC2)c(C)c1	7%	nt	2%[57.1 µM]	-17%[59 µM]	nt	-16%
COc1ccc(C(=O)NC(=S)NNC(=O)c2c(-c3ccccc3)noc2C)cc1OC	6%	0	-10%	32µM*	-7	-28%
COc1cc(O)c(C(C)=O)c(CC(=O)O)c1	?	?	40µM*	?	2	32µM*
CCN(C(=O)C(NS(=O)(=O)c1cccc2nsnc12)c1ccccc1)c1ccccc1 (configuration not stated)	5%	nt	nt	2.8µM*	nt	?
Cc1ccc(S(=O)(=O)n2ccc3c(OCCOCCNCc4ccc(F)cc4)cccc32)cc1	-3%	-4	-34%	?	4	-32%
CCCCC[C@@H]1C=C(C(=O)O)[C@H](c2ccc(C)cc2)N1S(=O)(=O)c1ccc(C)cc1	0%	-2	nt	nt	-3	89µM*
O=C(NC(=S)NCc1ccc(Cl)cc1)c1ccco1	29%	3	nt	nt	-9	7%
CCOC(=O)c1sc(NC(=O)CNCc2ccccn2)c(C(=O)OCC)c1C	9%	?	28µM*	nt	-71*	?
Cc1nn(C)c(C)c1CS(=O)(=O)c1ccccc1	35%	10	-6%	50µM*	-4	-11%
CCN1CCN(c2ncc3c(n2)CCN(Cc2ccccc2C)C3)CC1	24%	nt	-27%	-9%[12.7 µM]	nt	?
O=C(NCCCn1ccnc1)Nc1ccc(Cl)c(Cl)c1	24%	?	40µM*	-4%[59 µM]	-17	?
CCCNC(=O)Cn1nc(C)c2c(C)n(-c3ccccc3)nc2c1=O	0%	nt	-5%	-10%[59 µM]	nt	1%
CCC(=O)N1CCc2cc(Br)cc(S(=O)(=O)NCc3ccco3)c21	17%	-10	-5%	45µM*	-13	-15%
Cc1nn2c(=O)cc(COC(=O)c3ccccc3NC(=O)C3CCCCC3)nc2s1	30%	nt	2%	33%[59 µM]	nt	4%
c1ccc(OCCCn2ccnc2)cc1	15%	2	1%	nt	6	-15%
CCCS(=O)(=O)N1CC(=O)N(c2ccccc2C)C(C)(C(=O)NC2CCCCC2)C1 (configuration not stated)	29%	nt	-1%	4%[59 µM]	nt	-1%
NC(=O)c1cccc2c1-c1ccccc1/C2=N/NC(N)=S	2%	-27	?	45µM*	nt	-30%
CCN(CC)c1ccc(/C=N/Nc2nc3ccccc3[nH]2)c(O)c1	-16%	0	40µM*	?	?	50µM*
CC(C)c1ccc(Nc2c(-c3ccc(N(C)C)cc3)nc3cnccn23)cc1	17%	nt	-30%	-11%[59 µM]	nt	?
COc1ccc(N2CCN(C(=O)c3ccc(C)c(NC(=O)C4=C(C)OCCS4)c3)CC2)cc1	22%	-8	45µM*	40µM*	-16	?
Cc1sc(NC(=O)/C=C/c2ccco2)c(C(=O)O)c1C	9%	-4	?	45µM*	1	-6%
CCN(CC)C(=O)CC(c1ccc(N(C)C)cc1)c1c(OC)cc(OC)c2c(-c3ccccc3)cc(=O)oc12 (configuration not stated)	?	?	20µM*	-46%[12.7 µM]	?	32µM*
CC1=NN(c2ccccc2)C(=O)/C1=C\c1cn(CCC#N)nc1-c1ccc(Cl)cc1	?	6	?	4.5µM*	9	?
SMILES	HP1b binding inh	Six1-Eya2 blk	BAZ2B inh	G9a inh	CtBP-E1A blk	JMJD2A Tudor inh
CC1CCN(c2cc(N)c(Cl)cc2[N+](=O)[O-])CC1	-17%	-8	?	50µM*	-3	?
COc1ccc(C2C=C(c3ccccc3)Nc3nc(NC(C)=O)nn32)cc1 (configuration not stated)	27%	nt	50µM*!	?	nt	-10%
CCN(CC)c1ccc(NC(=O)COc2ccc(-n3cnnn3)cc2)cc1	?	-18	nt	nt	-16	50µM*
CN(C)c1ccc(NC(=O)CSc2nnc(-c3ccco3)c(-c3ccco3)n2)cc1	?	?	25µM*	25µM*	?	?
COc1cccc(-c2ncc3ccccn23)c1	16µM*	-14	35µM*	7.1µM*	-1	3.5µM*
Cc1c(Cl)cccc1NC(=O)CN1C(=O)COc2ccc(S(=O)(=O)N3CCOCC3)cc21	21%	nt	-13%	-1%[59 µM]	nt	-20%
O=C1CCc2cc(S(=O)(=O)Nc3cccc(Br)c3)ccc2N1	nt	nt	nt	nt	nt	-16%
NC(=O)CCCCC(=O)OCCCc1cccs1	4%	1	?	-6%[59 µM]	-5	89µM*
COc1ccc(N2CCN(C(=O)C3CCCN(S(=O)(=O)c4c(C)noc4C)C3)CC2)cc1 (configuration not stated)	-10%	-15	?	32µM*	-8	-33%
Cc1cccc[n+]1C1C(c2ccccc2)C(C#N)=C(C(=C=[N-])C#N)NC1(O)C1CC1 (configuration not stated)	-19%	-21	-35%	40µM*	-4	?
CCOc1ccc(Sc2cc(C(=O)NCc3ccccc3Cl)c3ccccc3n2)cc1	32%	nt	3%	0%[59 µM]	nt	-15%
CN1CCC(Oc2ccc(Sc3ccccc3)cc2)CC1	16%	-11	-21%	-6%[59 µM]	-13	-24%
COc1cccc(NC(=O)C(=O)NCCc2csc(-c3ccc(C)cc3)n2)c1	29%[57 µM]	nt	3%	0%[59 µM]	nt	8%
COc1cccc(C2c3c(oc4ccccc4c3=O)C(=O)N2CCCN2CCOCC2)c1 (configuration not stated)	47%	-2	0%	50µM*	-1	-9%
c1ccc(SCCCCNC2CCCC2)cc1	-18%[57 µM]	-10	56µM*	8.9µM*	0	3.2µM*
CCc1ccc(OCCCCCn2ccnc2)cc1	56µM*	0	50µM*	10µM*	7	2.5µM*
CCc1ccc(CNC(=O)CCCN2C(=O)CCn3nc(-c4cccn4C)cc32)cc1	0%[57 µM]	nt	?	?	nt	?
CCc1nn2c(=O)cc(COC(=O)c3ccccc3NC(=O)COc3ccc(C)c(C)c3)nc2s1	32%	nt	-8%	-2%[12.7 µM]	nt	-2%
CC1=C(C(=O)Nc2ccccc2)C(c2ccccc2[N+](=O)[O-])NC(=O)N1 (configuration not stated)	17%	4	-36%	?	nt	-14%
Cc1[nH][nH]c(=O)c1C(c1ccc(Br)cc1)c1c(C)[nH][nH]c1=O	29%	-4	-6%	-9%	-26	-16%
